PAFAH1B3 FP inh: PAFAH1B3 enzyme inhibitors, primary screen, biochemical, fluorescence polarization, human; recombinant PAFAH1B3, FP-rhodamine probe; hit rate 0.28% among 340,000; inhibition, % at 3.39 µM; Platelet-activating factor acetylhydrolase IB subunit alpha1 (Homo sapiens), Q15102;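 active = inhibition above the screen-wide average of all tested compounds plus 3 SD, cut at about 25% in these data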;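 note: 0% = enzyme with DMSO only and 100% = wells lacking PAFAH1B3 protein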
Fam108B inh: mouse Fam108B serine hydrolase inhibitors, primary screen, counter-screen for RBBP9 inhibitor project, biochemical, fluorescence polarization | recombinant Fam108B, FP-Rh probe fluorescence polarization | inhibition, % at 9.51 µM | hit rate 0.33% among 300,000 | AID 1947, 2009;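 active = inhibition above the screen mean inhibition plus 3 SD, computed separately per campaign, cut at about 18% in these data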;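 note: inhibitors lower polarization as less probe binds the enzyme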
PAFAH1B2 FP inh: PAFAH1B2 enzyme inhibitors, primary screen, biochemical, fluorescence polarization, human. Platelet-activating factor acetylhydrolase IB subunit alpha2 (Homo sapiens), P68402. recombinant PAFAH1B2, FP-rhodamine activity probe. inhibition, % at 3.39 µM. hit rate 1.2% among 340,000;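 active = inhibition above the mean of all tested compounds plus 3 SD, cut at about 24% in these data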;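 note: 0% = enzyme with DMSO and 100% = wells lacking PAFAH1B2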
PME-1 inh: PME-1 inhibitors via competitive probe labeling, primary screen, biochemical, fluorescence polarization, FP-Rh probe, HTS; Protein phosphatase methylesterase 1 (Homo sapiens), Q9Y570; recombinant PME-1; inhibition, % at 5.9 µM; hit rate 0.53% among 320,000;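 active = inhibition above the campaign mean of all compounds plus 3 SD, cut at about 26% in these data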;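 note: competitive labeling of PME-1 active site by serine hydrolase directed probe; 0% = PME-1 with DMSO and 100% = wells lacking PME-1 enzyme; inhibitors block probe labeling so polarization falls and inhibition rises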
Target sequence (Q9Y570 whole entry, looked up): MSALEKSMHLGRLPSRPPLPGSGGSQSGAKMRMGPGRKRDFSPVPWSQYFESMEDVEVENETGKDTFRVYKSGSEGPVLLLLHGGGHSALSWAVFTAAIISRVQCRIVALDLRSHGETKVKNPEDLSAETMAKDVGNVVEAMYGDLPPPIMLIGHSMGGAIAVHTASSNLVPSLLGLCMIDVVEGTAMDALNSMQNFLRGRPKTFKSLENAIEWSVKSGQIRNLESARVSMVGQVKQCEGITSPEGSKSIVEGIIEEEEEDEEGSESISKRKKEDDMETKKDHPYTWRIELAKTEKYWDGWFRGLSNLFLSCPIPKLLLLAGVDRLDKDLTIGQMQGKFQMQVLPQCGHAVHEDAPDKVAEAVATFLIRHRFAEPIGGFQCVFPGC
pPAFAH FP inh: pPAFAH enzyme inhibitors, primary screen, biochemical, fluorescence polarization, human; Platelet-activating factor acetylhydrolase (Homo sapiens), Q13093; recombinant pPAFAH, FP-rhodamine probe fluorescence polarization; inhibition, % at 3.39 µM; hit rate 1.5% among 330,000;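 active = inhibition above the mean inhibition across the screen plus 3 SD, cut at about 25% in these data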;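 note: inhibitors block binding of the rhodamine activity-based probe so polarization drops; 0% = enzyme with DMSO and 100% = wells lacking pPAFAH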
PAFAH2 FP inh: PAFAH2 enzyme inhibitors, primary screen, biochemical, fluorescence polarization, human | Platelet-activating factor acetylhydrolase 2, cytoplasmic (Homo sapiens), Q99487 | inhibition, % at 3.39 µM | AID 492956, 2010 | hit rate 0.99% among 340,000 | recombinant PAFAH2, FP-rhodamine activity probe;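 active = inhibition above the mean over all tested compounds plus 3 SD, cut at about 30% in these data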;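 note: inhibitors block probe labeling of enzyme so polarization drops; 0% = enzyme with DMSO and 100% = wells lacking PAFAH2 protein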
Numbers without * were called inactive; . = not tested or not shown. Hits are enriched below; roughly 2.9% of the tested compounds scored in any of these assays.

SMILES	PAFAH1B3 FP inh	Fam108B inh	PAFAH1B2 FP inh	PME-1 inh	pPAFAH FP inh	PAFAH2 FP inh
N/C(=N\OC(=O)Cc1ccccc1)c1ccc(Br)cc1	10	-2	27*	-3	4	-1
CCOC(=O)[C@@H]1[C@H]2COc3ccc(Br)cc3[C@@H]2N2C(=O)N(c3cccc(Cl)c3)C(=O)[C@@]12C	0	.	7	.	-2	0
O=C(COC(=O)CCC1CCCC1)Nc1cccc(S(=O)(=O)N2CCOCC2)c1	-2	-4	-2	0	25*	15
Cc1ccc(-n2c(C)cc(-c3csc(N)n3)c2C)cc1	1	-2	-2	-1	25*	3
Cn1c(=O)[nH]c(=O)c2c1nc(Br)n2Cc1cccc(Br)c1	1	2	-1	0	2	-1
O=C(c1cccc(NS(=O)(=O)c2ccccc2)c1)N1CCCC1	-1	-2	-1	2	4	-5
CC(C)Cn1c(-c2cc([N+](=O)[O-])ccc2Cl)nc2c1c(=O)[nH]c(=O)n2Cc1ccccc1	-3	-6	2	10	25*	-1
CCOc1ccc2oc(C(=O)OCC(=O)NC(=O)NC3CCCC3)c(C)c2c1	0	-6	3	-4	3	0
O=C(c1ccc(COc2ccc(Br)cc2)o1)N1N=C(C(F)F)CC1(O)C(F)F (stereo not given)	-2	-5	29*	-4	10	-2
O=C(Nc1ccccc1)Nc1ccc2snnc2c1	0	-2	-2	-22	-2	-7
O=C(COC(=O)c1ccc(N2CCOCC2)c([N+](=O)[O-])c1)Nc1ccc2c(c1)OCO2	8	-3	6	1	21	-7
CCOC(=O)CCCCC(=O)c1[nH]c(=O)[nH]c1CSc1nc2ccccc2[nH]1	24	1	25*	-3	4	27
COc1ccc(CN(C)CC(=O)NCC(=O)Nc2c(C)cccc2C)cc1	7	.	0	-5	-9	-1
COc1ccccc1CNc1ccc(N2CCCCC2)cc1	8	5	7	-2	27*	4
CCCc1cc(=O)[nH]c(SCC(=O)N2CCc3ccccc3C2)n1	-2	.	4	5	-1	-2
Nc1ncnc2c1nc(Sc1ccc(Cl)cc1)n2[C@@H]1O[C@@H]2COP(=O)(O)O[C@H]2[C@H]1O	4	-4	26*	-3	2	-4
Cc1ccc(S(=O)(=O)Nc2ccc3oc(=O)sc3c2)c(C)c1	-1	9	28*	-1	16	8
O=S(=O)(NCCCc1ccccc1)c1ccc(Cl)cc1	1	-1	26*	-10	16	8
CCCCC(CC)CNS(=O)(=O)c1ccc2c(c1)CCN2C(=O)CCC(=O)O (stereo not given)	9	1	16	0	32*	-3
CCOC(=O)c1c(-c2ccc(C)o2)csc1NC(=O)CSc1nncs1	0	0	1	-1	25*	0
O=C(N/N=C/c1cccnc1)c1cc2c(ccc3ccccc32)o1	4	-9	-2	-22	0	-7
O=C1NN(c2ccccc2)C(=O)/C1=C\c1ccc(-c2cc([N+](=O)[O-])ccc2O)o1	33*	.	13	.	.	30*
Cc1ccccc1Cn1c(NC2CCCC2)nc2c1c(=O)[nH]c(=O)n2C	3	2	2	3	33*	5
O=c1c(OC2OC(CO)C(O)C(O)C2O)c(-c2ccc(O)c(O)c2)oc2cc(O)cc(O)c12 (stereo not given)	46*	-3	3	-16	29*	-7
COc1ccc2cc3c(N)c(C(=O)NCc4ccco4)sc3nc2c1	1	5	-1	35*	8	10
CC(OC(=O)Cn1cnc2c1c(=O)n(C)c(=O)n2C)C(=O)Nc1ccc(Cl)cc1 (stereo not given)	7	2	3	0	-1	-3
Cc1ccc(S(=O)(=O)Nc2ccc(-c3nc4ccc(C)cc4s3)cc2)cc1	-2	-4	-7	2	26*	-2
CCN(CC)S(=O)(=O)c1cccc(N=Nc2sc(N)nc2C)c1	4	6	-2	9	26*	13
N#CC1=C(N)N(c2ccc(F)cc2)C2=C(C1c1ccc(O)cc1)S(=O)(=O)CC2 (stereo not given)	-10	.	-3	.	.	-23

Screening results as filed in PubChem BioAssay.
